Screens deposited in PubChem BioAssay by several laboratories.
Most compounds without a hit are left out; they make up all but 1.3% or so of the library.
RTF Ca sens inh – cardiac RTF calcium desensitization; P19429+P45379; IANBD-labeled cardiac RTF, Ca2+ fluorescence; inhibition, % at 7.15 µM; 0.12% of 340,000 active; AID 493244;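 active means inhibition above the mean inhibition of all tested compounds plus 3 SD, cut at about 17% in these data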;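 further: assay run at fixed EC70 calcium of 1.6 mM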
RTF Ca sens act – cardiac RTF calcium sensitization. P19429+P45379. IANBD-labeled TnC RTF fluorescence at EC20 calcium; 0% EC20 calcium, 100% full calcium. activation, % at 7.2 µM. 0.24% of 340,000 active. AID 493008;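 active means activation above the mean over all tested compounds plus 3 SD, cut at about 30% in these data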;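 further: rise in fluorescence read as greater calcium sensitivity of cardiac thin filaments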
eLon inh – inhibitors of E. coli Lon protease | P0A9M0 | purified E. coli Lon protease, fluorescence polarization | inhibition, % at 7.94 µM | 0.42% of 360,000 active | AID 602123; in the data active means inhibition above about 13%, passing the limit was not always enough
Keap1 Nrf2 FP – Keap1-Nrf2 (human) interaction inhibition | Keap1 Kelch-Nrf2 peptide fluorescence polarization, 1536-well | inhibition, % at 9.4 µM | 0.15% of 340,000 active | AID 504523; in the data active means inhibition above about 12%;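 further: human Keap1 Kelch domain with fluorescein labeled Nrf2 9mer peptide probe; higher means more block of Keap1 binding to Nrf2 peptide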
Target sequence (Q14145 whole entry, looked up, the tested form may be a part): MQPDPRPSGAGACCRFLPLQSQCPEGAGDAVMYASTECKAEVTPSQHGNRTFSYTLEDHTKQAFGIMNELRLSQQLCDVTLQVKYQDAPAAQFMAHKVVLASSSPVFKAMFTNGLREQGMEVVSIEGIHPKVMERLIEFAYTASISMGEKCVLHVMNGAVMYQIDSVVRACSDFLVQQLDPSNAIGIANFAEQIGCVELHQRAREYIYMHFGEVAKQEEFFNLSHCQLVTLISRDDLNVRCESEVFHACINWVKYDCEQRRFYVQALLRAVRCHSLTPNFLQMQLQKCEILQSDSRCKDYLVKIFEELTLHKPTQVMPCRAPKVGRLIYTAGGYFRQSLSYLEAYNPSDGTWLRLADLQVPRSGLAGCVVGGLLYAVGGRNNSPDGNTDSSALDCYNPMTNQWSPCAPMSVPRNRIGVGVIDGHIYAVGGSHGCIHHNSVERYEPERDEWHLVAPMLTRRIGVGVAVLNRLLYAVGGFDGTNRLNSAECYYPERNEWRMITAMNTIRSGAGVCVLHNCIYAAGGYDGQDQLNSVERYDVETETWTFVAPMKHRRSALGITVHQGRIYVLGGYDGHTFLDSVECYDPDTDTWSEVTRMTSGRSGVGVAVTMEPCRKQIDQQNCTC
C-LANA FP – inhibitors of KSHV LANA C-terminal domain DNA binding; MBP-C-LANA/FAM-LBS DNA binding, fluorescence polarization; inhibition, % at 9 µM; 0.078% of 340,000 active; AID 504423;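 active means highest replicate inhibition at or above 60% at 9 µM, even if other replicates fall short; inactive means all replicates below 60% inhibition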
LANA-H2B inh – blocks KSHV LANA binding to histone H2A/H2B. Q9QR71. cell-free LANA-H2A/H2B peptide, fluorescence polarization. inhibition, % (test concentration not listed). 0.6% of 320,000 active; in the data active means inhibition mostly above about 10%, no sharp cut-off; inactive means mostly below about 6.7%
DNA intercal 2 – DNA intercalation in C-LANA counter-screen. shares compounds with C-LANA FP. Acridine orange-DNA displacement, fluorescence polarization. 20 tested, under 10 active. AC50, µM (titrated, usually from 35 µM);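 active means signal drop with an AC50 no more than ten times the top valid dose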
Keap1 Kelch bind – binds and thermally shifts human Keap1 Kelch domain. max delta Tm, degrees C. shares compounds with Keap1 Nrf2 FP. 8% of 400 active. Keap1 Kelch thermal shift, delta Tm; active compounds read high; in the data active means max delta Tm above about 0.48 degrees C
Sypro dye melt – dye artifact in Keap1 thermal shift counter-screen; shares compounds with Keap1 Nrf2 FP; Sypro Orange dye-only thermal melt, no protein, delta Tm; top dose 26 µM; delta Tm, degrees C (no concentration beside the values); 140 tested, under 10 active;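 active means at highest dose tested, delta Tm positive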
Of the large screens only hits and unclear results are named; the others gave an inactive call (follow-up assays come after a bar, where shown).

COc1ccc(C)cc1S(=O)(=O)N1CCCC(C(=O)NCC2CCCO2)C1 (stereo unspecified)	none
CN1/C(=C\C=C(C#N)C#N)C(C)(C)c2ccccc21	Keap1 Nrf2 FP 45, LANA-H2B inh 45 | Keap1 Kelch bind inactive
CN1CCN2c3ncccc3Cc3ccccc3C2C1 (stereo unspecified)	none
Cc1cc(Br)cn2c(Cc3cccc(F)c3)c(-c3ccc(F)cc3)nc12	none (no result: RTF Ca sens inh, RTF Ca sens act, Keap1 Nrf2 FP, C-LANA FP, LANA-H2B inh)
CC1(C)CC(=O)C2=C(C1)OC(N)=C(C#N)C2c1ccccc1[N+](=O)[O-] (stereo unspecified)	Keap1 Nrf2 FP 25 | Keap1 Kelch bind inactive
CCCCCC(=O)N1CCCC1	Keap1 Nrf2 FP 16 | Keap1 Kelch bind inactive | Sypro dye melt inactive
FC(F)(F)c1nnc2ccc(Sc3ccccn3)nn12	none
CC(=O)Nc1ccc(S(=O)(=O)N2CCC(C(=O)NCc3ccncc3)CC2)cc1	none
CS(=O)(=O)N1CCCC(C(=O)Nc2ccc(F)c(F)c2)C1 (stereo unspecified)	Keap1 Nrf2 FP 42 | Keap1 Kelch bind inactive | Sypro dye melt inactive
O=C(NC1(O)C(=O)c2ccccc2C1=O)c1ccccc1	none
CC(=O)Nc1ccc(NS(=O)(=O)c2ccc3c(c2)oc(=O)n3C)cc1	Keap1 Nrf2 FP 19 | Keap1 Kelch bind inactive
CCOc1ccc(NC(=O)c2cccc(NC3=NC4CS(=O)(=O)CC4S3)c2)cc1 (stereo unspecified)	none
CCCCNC(=S)Nc1ccc(OC)nc1	Keap1 Nrf2 FP 12 | Keap1 Kelch bind inactive
CCCN(CCC)S(=O)(=O)c1ccc(C(=O)OCCN2C(=O)c3cccc4c(N5CCOCC5)ccc(c34)C2=O)cc1	RTF Ca sens act 52, Keap1 Nrf2 FP 39 (no result: LANA-H2B inh) | Keap1 Kelch bind inactive | Sypro dye melt inactive
C=CCn1ccc(=NC=C(C#N)C#N)c2ccccc21	Keap1 Nrf2 FP 130 | Keap1 Kelch bind inactive
Cc1cccc(NC(=O)c2cc(-c3cc(Cl)ccc3O)n[nH]2)c1	none
COc1ccc(OC)c(C(=O)c2coc3ccc(O)c(CN(C)C)c23)c1	Keap1 Nrf2 FP 19 | Keap1 Kelch bind inactive
O=C(CSc1nc2ccccc2c(=O)n1CCCN1CCOCC1)Nc1ccccc1OC(F)F	Keap1 Nrf2 FP 19 | Keap1 Kelch bind inactive | Sypro dye melt inactive
COc1ccc(-c2ccc(C(=O)N3CCN(C)CC3)c3occc23)c(C)c1	none (no result: RTF Ca sens inh, RTF Ca sens act, Keap1 Nrf2 FP, C-LANA FP, LANA-H2B inh)
C/C(=N/Nc1ccccc1C(=O)O)c1cccs1	Keap1 Nrf2 FP 74 (no result: C-LANA FP) | Keap1 Kelch bind inactive | Sypro dye melt inactive
CNS(=O)(=O)c1ccc2c3c(cccc13)C(=O)N2C	Keap1 Nrf2 FP 32 | Keap1 Kelch bind inactive
COc1ccc(N2CCN(C(=O)COC(=O)c3ccc(OC(F)F)cc3)CC2)cc1	none
NC(=O)c1ccsc1NC(=O)c1coc2ccccc2c1=O	none
COC(=O)C(CCSC)NS(=O)(=O)c1ccc(Cl)cc1 (stereo unspecified)	none
O=C(c1ccc[nH]1)N1O[C@@H]2C=C[C@H]1C2	none (no result: LANA-H2B inh)
COC(=O)N/N=C/c1cn(Cc2ccccc2Cl)c2ccccc12	Keap1 Nrf2 FP 17 | Keap1 Kelch bind inactive | Sypro dye melt inactive
NC(=O)CC(NC(=O)Cc1cccc2ccccc12)c1ccc(NCc2ccccc2)c([N+](=O)[O-])c1 (stereo unspecified)	Keap1 Nrf2 FP 22 | Keap1 Kelch bind inactive
CN1CCN(c2cc(N3CCN(C(=O)c4ccco4)CC3)c3c4c(onc24)-c2ccccc2C3=O)CC1	none
NC(=O)c1cc2ccc(O)cc2oc1=NCc1ccccc1	RTF Ca sens act 60, Keap1 Nrf2 FP 16 (no result: LANA-H2B inh) | Keap1 Kelch bind inactive | Sypro dye melt inactive
Cc1cccc(C)c1NC(=O)CSc1nnc(-c2ccco2)c(-c2ccco2)n1	eLon inh 87, Keap1 Nrf2 FP 46, C-LANA FP 105 | Keap1 Kelch bind inactive | Sypro dye melt inactive
O=C(O)CCCCCn1c(SCC(=O)c2ccc(O)c(O)c2)nc2ccsc2c1=O	none | DNA intercal 2 inactive
Cc1cccc(CCNC(=O)C2CCC(=O)N(Cc3ccccc3F)C2)n1 (stereo unspecified)	none
CCOc1ccc(CCNC(=O)CSC(=S)N2CCCC2)cc1OCC	none
COc1cccc(NC(=O)CN(C)CC(=O)NCc2ccco2)c1	Keap1 Nrf2 FP 24, C-LANA FP 81 | Keap1 Kelch bind inactive | Sypro dye melt inactive
CCN(CC)c1ccc2cc(C(N)=O)c(=O)oc2c1	none
Cc1ccc(OC(C)C(=O)N2CCN(c3ccccn3)CC2)cc1 (stereo unspecified)	Keap1 Nrf2 FP 35 (no result: LANA-H2B inh) | Keap1 Kelch bind inactive
O=C1/C(=C/c2ccco2)Oc2c1ccc(O)c2CN1CCCCC1	C-LANA FP 66 | DNA intercal 2 30µM
Cc1ccc2nc(/C(C#N)=C\c3cc(O)ccc3[N+](=O)[O-])[nH]c2c1	none
O=C(NC1(O)C(=O)c2ccccc2C1=O)c1c(Cl)cccc1Cl	Keap1 Nrf2 FP 19 (no result: RTF Ca sens inh, RTF Ca sens act, C-LANA FP) | Keap1 Kelch bind inactive | Sypro dye melt inactive
CCN1CCN(Cc2ccc(NC(=O)c3ccc(C)c(NC(=O)c4nccn4C)c3)cc2C(F)(F)F)CC1	none
COc1cc2c3nnc(-c4ccc(F)cc4)c-3cn(Cc3ccccc3F)c2cc1OC	Keap1 Nrf2 FP 17 (no result: LANA-H2B inh) | Keap1 Kelch bind inactive
COc1ccc(NC(=O)COC(=O)C2COc3ccccc3O2)cc1OC (stereo unspecified)	none (no result: RTF Ca sens inh, RTF Ca sens act, Keap1 Nrf2 FP, C-LANA FP, LANA-H2B inh)
Cc1cccc(NNC(N)=S)c1C	none
CCC(=O)Oc1ccc2c(c1)O/C(=C\c1ccco1)C2=O	none (no result: RTF Ca sens inh, RTF Ca sens act) | DNA intercal 2 inactive
COCCNC(=O)C(=O)NCC1OCCN1C(=O)c1ccc(Cl)cc1 (stereo unspecified)	none
CCc1ccc(C2CC(=O)N(c3ccc(F)cc3)C3=C2C(=O)OC3)cc1 (stereo unspecified)	none
Cc1nn(-c2ccccc2Cl)c(Cl)c1/C=N/Nc1nc2ccccc2s1	Keap1 Nrf2 FP 34 | Keap1 Kelch bind inactive
O=C(NCc1ccc(Cl)cc1)c1cc(=O)[nH]c2ccccc12	Keap1 Nrf2 FP 59 | Keap1 Kelch bind inactive
COc1ccc(NS(=O)(=O)c2ccc(OC)c(N(C)S(=O)(=O)c3ccc(Cl)cc3)c2)cc1	none
COc1cccc(N2CCN(C(C)C(=O)NC34CC5CC(CC(C5)C3)C4)CC2)c1 (stereo unspecified)	none
CC(=O)Nc1ccc2c(c1)N(C(=O)CN(C)C)c1ccccc1CC2	Keap1 Nrf2 FP 123 | Keap1 Kelch bind inactive
CN1/C(=C\C=C(/C#N)C(=O)Nc2ccc(Cl)cc2)C(C)(C)c2ccccc21	Keap1 Nrf2 FP 14 | Keap1 Kelch bind inactive
COC(=O)[C@H](Cc1ccccc1)NC(=O)C1(OC(C)=O)CC(OC(C)=O)C(OC(C)=O)C(OC(C)=O)C1 (stereo partly specified)	none
CCNCC(=O)N1c2ccccc2CCc2ccc(NC(C)=O)cc21	none
